What follows are sequences tested against T1, SPIC (Homo sapiens, UniProt Q8N5J4 1-248) (assay: DAPPL (digital affinity profiling via proximity ligation, sequencing); 10 mM Tris-HCl pH 7.5, 50 mM NaCl, 1 mM DTT, 4% glycerol, room temperature, 30 min; GST-TFs on glutathione beads, 16-mer random dsDNA library, 0.1% formaldehyde crosslink after washing; high values mean tight binding). Conditions: protein: recombinant; tags: N-terminal GST; dsDNA, one strand shown.
T1 sequence: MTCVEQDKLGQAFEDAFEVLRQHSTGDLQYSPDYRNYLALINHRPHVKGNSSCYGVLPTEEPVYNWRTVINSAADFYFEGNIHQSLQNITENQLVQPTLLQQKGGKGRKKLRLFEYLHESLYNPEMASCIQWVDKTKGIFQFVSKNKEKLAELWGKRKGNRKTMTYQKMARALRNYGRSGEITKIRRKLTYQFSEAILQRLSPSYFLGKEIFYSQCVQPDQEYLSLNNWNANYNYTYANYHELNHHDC
Summary of the method: (§1)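 Sequencing on an Illumina NextSeq500 followed washing, crosslinking with 0.1% formaldehyde, proximity ligation (BsaI/T4 ligase, 1 h, 37 °C) and PCR amplification of pools that had been incubated for 30 min at room temperature with 200 nmole of a random double-stranded 16-mer DNA library in Tris/NaCl/DTT/glycerol buffer. Each pool held DNA-barcoded human transcription factors, expressed in yeast as GST fusions and captured on glutathione beads, plus a tag-only sample. Binding signal is a hexamer's read frequency for a factor divided by its frequency in the tag-only sample.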

Q: Which binding signal does the source give for TAAATT here?
A: 1.25 fold enrichment (6-mer frequency, TF over GST control)

Q: Which binding signal does the source give for TCCTTG here?
A: 1.23 fold enrichment (6-mer frequency, TF over GST control)

Q: For CCATAT, which binding signal is on record?
A: 1.31 fold enrichment (6-mer frequency, TF over GST control)

Q: Which binding signal does the source give for CTAACT here?
A: 1.31 fold enrichment (6-mer frequency, TF over GST control)

Q: With CTGCTT as the sequence, how does the binding signal read?
A: 1.8 fold enrichment (6-mer frequency, TF over GST control)

Q: AATTAC was tested. Which binding signal did it give?
A: 1.33 fold enrichment (6-mer frequency, TF over GST control)

Q: How did the binding signal turn out when TGTGCT was run?
A: 1.35 fold enrichment (6-mer frequency, TF over GST control)

Q: How did the binding signal turn out when ATACAA was run?
A: 1.06 fold enrichment (6-mer frequency, TF over GST control)

Q: TTACTA was tested. Which binding signal did it give?
A: 1.38 fold enrichment (6-mer frequency, TF over GST control)

Q: How did the binding signal turn out when ACTCGT was run?
A: 1.16 fold enrichment (6-mer frequency, TF over GST control)

Q: How did the binding signal turn out when AAACAA was run?
A: 1.33 fold enrichment (6-mer frequency, TF over GST control)

Q: Which binding signal does the source give for AAAAAG here?
A: 1.13 fold enrichment (6-mer frequency, TF over GST control)

Q: With CCCGAT as the sequence, how does the binding signal read?
A: 1.29 fold enrichment (6-mer frequency, TF over GST control)

Q: How did the binding signal turn out when TATTCA was run?
A: 1.47 fold enrichment (6-mer frequency, TF over GST control)

Q: How did the binding signal turn out when CAATTA was run?
A: 1.05 fold enrichment (6-mer frequency, TF over GST control)

Q: For CTTTTG, which binding signal is on record?
A: 1.36 fold enrichment (6-mer frequency, TF over GST control)

Q: With ACGTCC as the sequence, how does the binding signal read?
A: 1.59 fold enrichment (6-mer frequency, TF over GST control)

Q: How did the binding signal turn out when CCCTTC was run?
A: 1.19 fold enrichment (6-mer frequency, TF over GST control)

Q: For ATGACA, which binding signal is on record?
A: 1.14 fold enrichment (6-mer frequency, TF over GST control)

Q: With AATCAA as the sequence, how does the binding signal read?
A: 1.11 fold enrichment (6-mer frequency, TF over GST control)

These sequences were tested against ELF4 (Homo sapiens, UniProt Q99607 1-663) in the same assay as above. Conditions: protein: recombinant; tags: N-terminal GST; dsDNA, one strand shown.
Summary of the method: as §1

ELF4, sequence (Q99607 whole entry): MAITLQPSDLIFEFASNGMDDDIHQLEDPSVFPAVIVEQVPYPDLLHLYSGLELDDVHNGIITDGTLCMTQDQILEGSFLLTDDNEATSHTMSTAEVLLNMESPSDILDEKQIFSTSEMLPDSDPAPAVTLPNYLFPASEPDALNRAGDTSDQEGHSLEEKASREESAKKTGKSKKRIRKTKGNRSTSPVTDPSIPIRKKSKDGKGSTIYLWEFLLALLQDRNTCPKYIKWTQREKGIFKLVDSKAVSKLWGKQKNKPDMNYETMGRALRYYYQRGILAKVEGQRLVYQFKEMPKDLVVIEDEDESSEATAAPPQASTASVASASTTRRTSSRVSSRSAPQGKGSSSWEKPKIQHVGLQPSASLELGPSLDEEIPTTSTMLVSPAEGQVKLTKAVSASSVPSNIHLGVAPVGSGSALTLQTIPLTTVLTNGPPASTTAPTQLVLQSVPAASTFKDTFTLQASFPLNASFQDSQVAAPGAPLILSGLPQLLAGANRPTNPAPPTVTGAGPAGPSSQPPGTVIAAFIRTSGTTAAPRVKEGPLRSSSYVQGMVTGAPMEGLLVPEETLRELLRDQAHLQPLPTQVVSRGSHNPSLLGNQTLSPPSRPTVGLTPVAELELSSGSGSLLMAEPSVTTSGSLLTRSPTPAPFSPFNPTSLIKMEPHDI

Q: Which binding signal does the source give for CCTACT here?
A: 1.7 fold enrichment (6-mer frequency, TF over GST control)

Q: TCCTAG was tested. Which binding signal did it give?
A: 1.29 fold enrichment (6-mer frequency, TF over GST control)

Q: With GCACTT as the sequence, how does the binding signal read?
A: 1.77 fold enrichment (6-mer frequency, TF over GST control)

Q: How did the binding signal turn out when TATCAT was run?
A: 1.21 fold enrichment (6-mer frequency, TF over GST control)

Q: ATAGTA was tested. Which binding signal did it give?
A: 1.16 fold enrichment (6-mer frequency, TF over GST control)

Q: Which binding signal does the source give for TCATCC here?
A: 1.36 fold enrichment (6-mer frequency, TF over GST control)

Q: Which binding signal does the source give for CCATAA here?
A: 1.19 fold enrichment (6-mer frequency, TF over GST control)

Q: Which binding signal does the source give for TACGCG here?
A: 1.12 fold enrichment (6-mer frequency, TF over GST control)

Q: How did the binding signal turn out when TAATCT was run?
A: 1.51 fold enrichment (6-mer frequency, TF over GST control)

Q: With GCTTGC as the sequence, how does the binding signal read?
A: 1.09 fold enrichment (6-mer frequency, TF over GST control)

Q: How did the binding signal turn out when TTCGTT was run?
A: 1.34 fold enrichment (6-mer frequency, TF over GST control)

Q: How did the binding signal turn out when TCAACC was run?
A: 1.19 fold enrichment (6-mer frequency, TF over GST control)

Q: With TGCTAT as the sequence, how does the binding signal read?
A: 1.37 fold enrichment (6-mer frequency, TF over GST control)

Q: How did the binding signal turn out when CTACTC was run?
A: 1.37 fold enrichment (6-mer frequency, TF over GST control)

Q: How did the binding signal turn out when ATCAAC was run?
A: 1.09 fold enrichment (6-mer frequency, TF over GST control)

Q: How did the binding signal turn out when CTTGCG was run?
A: 1.27 fold enrichment (6-mer frequency, TF over GST control)

Q: ATGTTC was tested. Which binding signal did it give?
A: 1.22 fold enrichment (6-mer frequency, TF over GST control)

Q: ATGAGC was tested. Which binding signal did it give?
A: 1.29 fold enrichment (6-mer frequency, TF over GST control)

Q: How did the binding signal turn out when AAATCA was run?
A: 1.24 fold enrichment (6-mer frequency, TF over GST control)

Q: With TGACCC as the sequence, how does the binding signal read?
A: 1.48 fold enrichment (6-mer frequency, TF over GST control)

Q: TAAATT was tested. Which binding signal did it give?
A: 1.17 fold enrichment (6-mer frequency, TF over GST control)

Q: TCCTTG was tested. Which binding signal did it give?
A: 1.27 fold enrichment (6-mer frequency, TF over GST control)

Q: How did the binding signal turn out when CCATAT was run?
A: 1.17 fold enrichment (6-mer frequency, TF over GST control)

Q: With CTAACT as the sequence, how does the binding signal read?
A: 1.4 fold enrichment (6-mer frequency, TF over GST control)

Q: CTGCTT was tested. Which binding signal did it give?
A: 1.68 fold enrichment (6-mer frequency, TF over GST control)

Q: With AATTAC as the sequence, how does the binding signal read?
A: 1.24 fold enrichment (6-mer frequency, TF over GST control)

Q: TGTGCT was tested. Which binding signal did it give?
A: 1.17 fold enrichment (6-mer frequency, TF over GST control)

Q: For ATACAA, which binding signal is on record?
A: 1.17 fold enrichment (6-mer frequency, TF over GST control)

Q: For TTACTA, which binding signal is on record?
A: 1.3 fold enrichment (6-mer frequency, TF over GST control)

Q: Which binding signal does the source give for ACTCGT here?
A: 1.3 fold enrichment (6-mer frequency, TF over GST control)

Q: How did the binding signal turn out when AAACAA was run?
A: 1.31 fold enrichment (6-mer frequency, TF over GST control)

Q: How did the binding signal turn out when AAAAAG was run?
A: 1.26 fold enrichment (6-mer frequency, TF over GST control)

Q: For CCCGAT, which binding signal is on record?
A: 1.23 fold enrichment (6-mer frequency, TF over GST control)

Q: How did the binding signal turn out when TATTCA was run?
A: 1.29 fold enrichment (6-mer frequency, TF over GST control)

Q: With CAATTA as the sequence, how does the binding signal read?
A: 1.14 fold enrichment (6-mer frequency, TF over GST control)

Q: How did the binding signal turn out when CTTTTG was run?
A: 1.42 fold enrichment (6-mer frequency, TF over GST control)

Q: How did the binding signal turn out when ACGTCC was run?
A: 1.54 fold enrichment (6-mer frequency, TF over GST control)

Q: With CCCTTC as the sequence, how does the binding signal read?
A: 1.49 fold enrichment (6-mer frequency, TF over GST control)

Q: With ATGACA as the sequence, how does the binding signal read?
A: 1.32 fold enrichment (6-mer frequency, TF over GST control)

Q: With AATCAA as the sequence, how does the binding signal read?
A: 1.21 fold enrichment (6-mer frequency, TF over GST control)

What follows are sequences tested against T2, ELK4 (Homo sapiens, UniProt P28324-2 1-405) in the same assay as above. Conditions: protein: recombinant; tags: N-terminal GST; dsDNA, one strand shown.
T2 sequence: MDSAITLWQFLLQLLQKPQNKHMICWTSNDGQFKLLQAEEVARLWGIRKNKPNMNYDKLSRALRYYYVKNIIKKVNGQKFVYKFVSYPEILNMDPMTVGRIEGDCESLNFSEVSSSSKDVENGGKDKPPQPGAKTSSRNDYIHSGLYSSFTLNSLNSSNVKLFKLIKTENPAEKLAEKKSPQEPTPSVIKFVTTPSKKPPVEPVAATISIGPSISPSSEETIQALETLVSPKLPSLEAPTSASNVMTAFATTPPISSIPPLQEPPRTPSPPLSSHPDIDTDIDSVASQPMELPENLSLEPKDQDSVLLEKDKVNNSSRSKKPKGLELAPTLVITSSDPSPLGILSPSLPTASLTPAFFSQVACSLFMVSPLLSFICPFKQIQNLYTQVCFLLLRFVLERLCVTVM
Summary of the method: as §1

Q: For CCTACT, which binding signal is on record?
A: 1.76 fold enrichment (6-mer frequency, TF over GST control)

Q: How did the binding signal turn out when TCCTAG was run?
A: 1.24 fold enrichment (6-mer frequency, TF over GST control)

Q: How did the binding signal turn out when GCACTT was run?
A: 1.62 fold enrichment (6-mer frequency, TF over GST control)

Q: Which binding signal does the source give for TATCAT here?
A: 1.16 fold enrichment (6-mer frequency, TF over GST control)

Q: For ATAGTA, which binding signal is on record?
A: 1.24 fold enrichment (6-mer frequency, TF over GST control)

Q: How did the binding signal turn out when TCATCC was run?
A: 1.24 fold enrichment (6-mer frequency, TF over GST control)

Q: Which binding signal does the source give for CCATAA here?
A: 1.11 fold enrichment (6-mer frequency, TF over GST control)

Q: With TACGCG as the sequence, how does the binding signal read?
A: 1.25 fold enrichment (6-mer frequency, TF over GST control)

Q: For TAATCT, which binding signal is on record?
A: 1.4 fold enrichment (6-mer frequency, TF over GST control)

Q: For GCTTGC, which binding signal is on record?
A: 1.34 fold enrichment (6-mer frequency, TF over GST control)

Q: How did the binding signal turn out when TTCGTT was run?
A: 1.37 fold enrichment (6-mer frequency, TF over GST control)

Q: How did the binding signal turn out when TCAACC was run?
A: 1.16 fold enrichment (6-mer frequency, TF over GST control)

Q: For TGCTAT, which binding signal is on record?
A: 1.57 fold enrichment (6-mer frequency, TF over GST control)

Q: Which binding signal does the source give for CTACTC here?
A: 1.41 fold enrichment (6-mer frequency, TF over GST control)

Q: Which binding signal does the source give for ATCAAC here?
A: 1.14 fold enrichment (6-mer frequency, TF over GST control)

Q: CTTGCG was tested. Which binding signal did it give?
A: 1.51 fold enrichment (6-mer frequency, TF over GST control)

Q: ATGTTC was tested. Which binding signal did it give?
A: 1.2 fold enrichment (6-mer frequency, TF over GST control)

Q: Which binding signal does the source give for ATGAGC here?
A: 1.26 fold enrichment (6-mer frequency, TF over GST control)

Q: With AAATCA as the sequence, how does the binding signal read?
A: 1.23 fold enrichment (6-mer frequency, TF over GST control)

Q: Which binding signal does the source give for TGACCC here?
A: 1.39 fold enrichment (6-mer frequency, TF over GST control)

Q: With TAAATT as the sequence, how does the binding signal read?
A: 1.31 fold enrichment (6-mer frequency, TF over GST control)

Q: Which binding signal does the source give for TCCTTG here?
A: 1.41 fold enrichment (6-mer frequency, TF over GST control)

Q: Which binding signal does the source give for CCATAT here?
A: 1.13 fold enrichment (6-mer frequency, TF over GST control)

Q: Which binding signal does the source give for CTAACT here?
A: 1.36 fold enrichment (6-mer frequency, TF over GST control)

Q: Which binding signal does the source give for CTGCTT here?
A: 1.88 fold enrichment (6-mer frequency, TF over GST control)

Q: How did the binding signal turn out when AATTAC was run?
A: 1.27 fold enrichment (6-mer frequency, TF over GST control)

Q: For TGTGCT, which binding signal is on record?
A: 1.17 fold enrichment (6-mer frequency, TF over GST control)

Q: How did the binding signal turn out when ATACAA was run?
A: 1.08 fold enrichment (6-mer frequency, TF over GST control)

Q: TTACTA was tested. Which binding signal did it give?
A: 1.32 fold enrichment (6-mer frequency, TF over GST control)

Q: How did the binding signal turn out when ACTCGT was run?
A: 1.28 fold enrichment (6-mer frequency, TF over GST control)

Q: How did the binding signal turn out when AAACAA was run?
A: 1.28 fold enrichment (6-mer frequency, TF over GST control)

Q: Which binding signal does the source give for AAAAAG here?
A: 1.32 fold enrichment (6-mer frequency, TF over GST control)

Q: CCCGAT was tested. Which binding signal did it give?
A: 1.11 fold enrichment (6-mer frequency, TF over GST control)

Q: Which binding signal does the source give for TATTCA here?
A: 1.33 fold enrichment (6-mer frequency, TF over GST control)

Q: For CAATTA, which binding signal is on record?
A: 1.05 fold enrichment (6-mer frequency, TF over GST control)

Q: CTTTTG was tested. Which binding signal did it give?
A: 1.35 fold enrichment (6-mer frequency, TF over GST control)

Q: For ACGTCC, which binding signal is on record?
A: 1.46 fold enrichment (6-mer frequency, TF over GST control)

Q: With CCCTTC as the sequence, how does the binding signal read?
A: 1.35 fold enrichment (6-mer frequency, TF over GST control)

Q: ATGACA was tested. Which binding signal did it give?
A: 1.19 fold enrichment (6-mer frequency, TF over GST control)

Q: With AATCAA as the sequence, how does the binding signal read?
A: 1.18 fold enrichment (6-mer frequency, TF over GST control)

Reference: PMC7862700, “An all-to-all approach to the identification of sequence-specific readers for epigenetic DNA modifications on cytosine”
